Test results: PubChem BioAssay AID2242 (National Center for Advancing Translational Sciences (NCATS), 2010)
Among all 200,000 compounds or so, about 720 (0.36%) were called active. Inconclusive results (about 8%) are left out. The call rests on the fitted dose curve; in most records, active means well fitted activation curve with a large enough effect; inconclusive means small, poorly fitted or top-dose-only effect, or effect the other way, or another doubt; inactive means flat fitted curve, though single readings scatter. Some of the results follow.

Target: Lysosomal alpha-glucosidase (Homo sapiens) (UniProt P10253)
Assay: qHTS Assay for Activators of Human alpha-Glucosidase as a Potential Chaperone Treatment of Pompe Disease; further: nearly all actives have a fitted effect of over 80% in size;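 on activity change, positive = activation: 0% = no enzyme basal signal and 100% = uninhibited enzyme activity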
Settings: purified enzyme, 4-MU-alpha-glucoside fluorescence, 20 min; series mostly up to 76.9 µM; activity change, positive = activation: at the top concentration
Procedure, shortened: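 Compounds titrated up to 77 uM against 4 nM enzyme and 400 uM methylumbelliferyl substrate at room temperature, 20 min, pH 5.0. Basic stop, then 4-methylumbelliferone fluorescence (365/440 nm) normalized to no-enzyme and enzyme controls; Hill-equation AC50.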
Potency means the concentration at half of the fitted maximal effect.

Potency, active:
CCOC(=O)c1cc2c(=O)n3ccccc3nc2n(CCCOC)c1=NC(=O)c1cccnc1 35.5 µM
CCCc1cc(=O)oc2c(CN3CCOCC3)c(O)ccc12 31.6 µM
CC(NC(=O)CCSc1nc(-c2ccc3c(c2)OCO3)cc(C(F)(F)F)n1)c1ccccc1 (stereo not drawn) 35.5 µM
CCCN(CC(=O)Nc1ccc(Cl)cc1Cl)C(=O)/C=C/c1cc(OC)ccc1OC 31.6 µM
O=C(O)c1cc(-c2ccc(Cl)s2)nc2ccccc12 35.5 µM
COCCN1C=C(C(=O)OC)C(c2ccccc2Cl)C(C(=O)OC)=C1 31.6 µM
COCC(C)OC(=O)c1c(N)n(CC(C)C)c2nc3ccccc3nc12 (stereo not drawn) 35.5 µM
Cc1ccc(-c2cc(C(=O)O)c3sc(N4CCCCC4)nc3n2)cc1 28.2 µM
CC(C)(C)OC(=O)c1c(N)n(CCCN2CCCC2=O)c2nc3ccccc3nc12 31.6 µM
COCCNc1cc(C)c(C#N)c2nc3ccccc3n12 35.5 µM
Cc1cccc(-c2cc3nc(-c4ccccc4)cc(N4CCC5(CC4)OCCO5)n3n2)c1 35.5 µM
N#Cc1c(C(F)(F)F)cc(-c2cccc(Cl)c2)[nH]c1=O 39.8 µM
CCCNC(=O)c1c(N)n(-c2cccc(OC)c2)c2nc3ccccc3nc12 35.5 µM
CCCCCn1c(-c2ccco2)nc2nc3ccccc3nc21 39.8 µM
CCN1c2ccccc2-c2nc3ccccc3n2C1c1cccs1 (stereo not drawn) 35.5 µM
CCc1cc2c(=O)c(Oc3ccccc3F)c(C)oc2c(CN(C)C)c1O 35.5 µM
Cc1cc(NC(C)C)n2c(nc3ccccc32)c1C#N 35.5 µM
O=C(Oc1cc2oc(=O)c3c(c2cc1Cl)CCCC3)c1cccs1 31.6 µM
c1ccn2c(c1)nc1c2nc2ccccn21 31.6 µM
CCCc1cc(NCCCCO)n2c(nc3ccccc32)c1C#N 35.5 µM
CC1(C)Cc2nc(N3CCCC3)c(C#N)cc2CO1 35.5 µM
CCOc1cc(C2C3=C(CCCC3=O)N(CCC(=O)O)C3=C2C(=O)CCC3)ccc1OS(=O)(=O)c1ccc(C)cc1 35.5 µM
CCOC(=O)c1cnc2cc3c(cn2c1=O)CCCC3 28.2 µM
CCc1cc(=O)oc2c(CN3CCN(C)CC3)c(O)c(Cl)cc12 31.6 µM
CCCc1cc(=O)[nH]c(SCC(=O)c2cc(C)n(CCC)c2C)n1 39.8 µM
O=C(NC1CC1)c1cc2c(s1)-c1ccccc1OC2 35.5 µM
CNC(=O)c1cc2ccc(OC)cc2oc1=O 28.2 µM
COC(=O)C1=CN(C2CC2)C=C(C(=O)OC)C1c1ccc(C(=O)OC)cc1 35.5 µM
CCCc1cc(NCc2ccccn2)n2c(nc3ccccc32)c1C#N 35.5 µM
CCOCCCn1c(=NC(C)=O)c(C(=O)OCC)cc2c(=O)n3ccccc3nc21 39.8 µM
Nc1ccc(-c2nc3ccc(-c4nc5ccccc5o4)cc3[nH]2)cc1 28.2 µM
C=CCn1c(N)c(C(=O)OCC(C)C)c2nc3ccccc3nc21 35.5 µM
CCCCNC(=O)CCC(=O)Nc1ccc2nc(N3CCC(C)CC3)cc(C)c2c1 39.8 µM
O=c1oc2cc(O)ccc2cc1-c1ccc(F)cc1 25.1 µM
CCN1CCCC1CNC(=O)c1ccc2c(=O)n(CCOC)c(=O)[nH]c2c1 (stereo not drawn) 31.6 µM
CCCCC[n+]1cccc2c3ccccc3ccc21 35.5 µM
COCCCn1c(=N)c(C(=O)NCC2CCCO2)cc2c(=O)n3cccc(C)c3nc21 (stereo not drawn) 35.5 µM
Cc1c(OC(=O)CNC(=O)OC(C)(C)C)ccc2c3c(c(=O)oc12)CCC3 11.2 µM
CCOC(=O)c1cnc2c(-c3ccc(F)cc3)cnn2c1C(F)(F)F 31.6 µM
CN(C)S(=O)(=O)c1cccc(-c2cn3cccnc3n2)c1 39.8 µM
CN(C(=O)NC(=O)C1=C(N2CCOCC2)/C(=C/c2ccccc2)CC1)S(C)(=O)=O 39.8 µM
COC(=O)Cc1c(C)c2ccc(OC(=O)c3ccco3)cc2oc1=O 35.5 µM
CCCCc1cc(=O)oc2c(CN3CCCC3)c(O)ccc12 31.6 µM
O=C(O)C1C2C=CC(O2)C1C(=O)NCCCn1ccnc1 (stereo not drawn) 20 µM
N=c1oc2ccc3ccccc3c2cc1-c1nnc2n1CCCCC2 35.5 µM
Cc1ccc(-n2c(=O)c(C#N)cc3c(=O)n4ccccc4nc32)cc1 25.1 µM
COC(=O)c1ccccc1NC(=O)/C=C/c1cc(OC)c(OC)c(OC)c1 35.5 µM
CCOC(=O)c1cnc2cc(C)ccn2c1=O 35.5 µM
Cc1ccc2c(c1)Cc1nc3ccccc3nc1-2 35.5 µM
Cc1c(C)c2cc(Cl)c(O)c(CN3CCCCC3)c2oc1=O 14.1 µM
CCOc1ccccc1N=c1oc2cc(O)ccc2cc1C(=O)NCC1CCCO1 (stereo not drawn) 31.6 µM
Cc1cccc(C2=NN(c3ccc(Br)cc3)[C@@H](C(=O)N3CCOC3=O)[C@@H]2c2ccc(F)cc2)c1 31.6 µM
COc1ccc(-n2c(N)c(C(=O)NCC3CCCO3)c3nc4ccccc4nc32)c(OC)c1 (stereo not drawn) 31.6 µM
CC(=O)Oc1ccc2c(C)cc(=O)[nH]c2c1 20 µM
CN1c2ccccc2-c2nc3ccccc3n2C1c1ccco1 (stereo not drawn) 39.8 µM
O=c1c2ccccc2[nH]c2ccccc12 39.8 µM
COC(=O)C1=CN(CC2CCCO2)C=C(C(=O)OC)C1c1ccsc1 (stereo not drawn) 35.5 µM
CCCCc1cc(=O)oc2c(CN3CCCC3)c(O)c(Cl)cc12 31.6 µM
COC(=O)C1=CN(C)C=C(C(=O)OC)C1c1ccc(Cl)cc1Cl 25.1 µM
O=C(O)c1cc(-c2ccccc2)nc2nc(N3CCCCC3)sc12 28.2 µM
COc1cc(C2NC(=S)NC(c3ccccc3)=C2C(C)=O)cc(Br)c1OCC(N)=O (stereo not drawn) 28.2 µM
N#Cc1c(-c2ccco2)cc(-c2ccccn2)nc1N 28.2 µM
COP(=O)(OC)c1nc(-c2cccc3ccccc23)oc1NCc1ccccc1 35.5 µM
O=C(Nc1c2ccccc2nc2ccccc12)C(Cl)(Cl)Cl 35.5 µM
CCn1c(=N)c(C(=O)NCCCOC)cc2c(=O)n3cccc(C)c3nc21 28.2 µM
N#Cc1c(C(F)(F)F)cc(-c2ccc(Cl)cc2)[nH]c1=O 39.8 µM
Cn1c(C(=O)NCc2ccccn2)cc2c(=O)n3ccccc3nc21 28.2 µM
CCc1c(C)c2cc(Cl)c(O)c(CN3CCCCC3)c2oc1=O 31.6 µM
O=c1oc2c(CN3CCCCC3)c(O)ccc2c2c1CCCC2 35.5 µM
CCOC(=O)CC1C(=O)NCCN1C(=O)c1cc2c(=O)n3ccccc3nc2s1 (stereo not drawn) 35.5 µM
CC1=C(C(=O)Nc2ccccn2)C(c2cn(C)nc2C)C2=C(CCCC2=O)N1 (stereo not drawn) 28.2 µM
Fc1ccc(CSc2nnc(-c3cc4c(s3)-c3ccccc3CC4)o2)cc1 28.2 µM
COc1ccc2cc3cc(C(=O)NCCN4CCc5ccccc5C4)oc3nc2c1 35.5 µM
CCSc1nnc(-c2cc3c(s2)-c2ccccc2CC3)o1 31.6 µM
Cc1ccc2sc(-c3ccc(NC(=O)/C=C\C(=O)O)cc3)nc2c1 39.8 µM
Cc1cc(C(F)(F)F)c(C#N)c(=O)[nH]1 31.6 µM
Cc1ccc(Cc2c(C)c(C#N)c3[nH]c4ccccc4n3c2=O)cc1 35.5 µM
CCCC(=O)Oc1ccc2c(C)cc(=O)oc2c1 35.5 µM
C=CCN(c1ccccc1)S(=O)(=O)c1cccc(C(=O)Oc2ccc3c(C)cc(=O)oc3c2)c1 35.5 µM
CC(=O)Nc1ccc(C2=NN(c3ccccc3)C(c3cccs3)C2)cc1 (stereo not drawn) 28.2 µM
Cc1ccc(-c2nn(-c3ccccc3)cc2/C=C/C(=O)Nc2nccs2)cc1 35.5 µM
CCN(CC)Cc1c(O)c(Cl)cc2c(C)cc(=O)oc12 35.5 µM
C=CCNc1nc(N)c(C(=C(C#N)C#N)c2ccccc2)s1 35.5 µM
O=C(Nc1cccc(-c2cn3cccnc3n2)c1)c1ccco1 28.2 µM
N#Cc1cc2c(=O)n3ccccc3nc2n(-c2ccc(Cl)cc2)c1=O 35.5 µM
CCCCCn1c(=NC(C)=O)c(C#N)cc2c(=O)n3ccccc3nc21 35.5 µM
O=C(O)c1cccc(NC(=O)C2C3C=CC(C3)C2C(=O)O)c1 (stereo not drawn) 31.6 µM
CC(=O)Nc1c(OC(C)=O)ccc2c(C)cc(=O)oc12 35.5 µM
COC(=O)C1=CNC=C(C(=O)OC)C1c1ccc(Cl)cc1 35.5 µM
COCCn1c(=O)[nH]c2cc(C(=O)NCc3cccnc3)ccc2c1=O 35.5 µM
C=CCn1cc(-c2ccccc2)cc(C#N)c1=O 35.5 µM
COC(=O)c1ccc2nc(Nc3nc4c(F)cc(F)cc4s3)sc2c1 6.31 µM
CCOC(=O)c1cc2ccc(OC)cc2oc1=O 31.6 µM
COc1ccc(CCNC(=O)CSc2nc(-c3ccc(OC)c(OC)c3)ccc2C#N)cc1 28.2 µM
c1ccc2c(NCC3CCCO3)nc(N3CCCCC3)nc2c1 (stereo not drawn) 39.8 µM
Cc1cccn2c(=O)c3cc(C#N)c(=O)n(CC4CCCO4)c3nc12 (stereo not drawn) 10 µM
O=c1oc2c(CN3CCOCC3)c(O)c(Cl)cc2c2c1CCC2 35.5 µM

Activity change, positive = activation, inactive:
CCOc1ccc(CN2CCN(Cc3[nH]c4ccc(OC)cc4c3C)CC2CCO)cc1 (stereo not drawn) 4.1e-05%
